Reference: PubChem BioAssay (Tox21)
Records with an inconclusive call do not appear. Calls of active or inactive are those of the source. Calls follow the shape of the dose curve; as a rule, active = well fitted curve in the direction sought with a large enough effect in the repeat runs; inconclusive = weak or mixed curves; inactive = no such curve, though single readings can be large; an effect the other way counts as inactive or inconclusive.

Experiments:
[1] = qHTS RealTime-Glo MT Cell Viability Assay in HepG2 cells - 40 hour (AID 1224870); also: nearly all actives have a fitted effect of over 50% in size
Outline: (§1)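 HepG2 cells mixed with RealTime-Glo MT reagents (NanoLuc plus cell-permeant prosubstrate) were seeded at 600 cells/well, incubated 5 h at 37 C/5% CO2, then pinned with compounds in DMSO; nonlytic luminescence tracked viability during 40 h treatment.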

[2] = A CellTox Green Cytotoxicity Assay to monitor cytotoxicity in HEK293 cells - 40 hour (AID 1224871); also: nearly all actives have a fitted effect of over 45% in size; also: potency is read from the fitted curve at half-maximal effect
Outline: (§2)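 Homogeneous no-lysis format: HEK293 cell suspension mixed with CellTox Green reagent, seeded, incubated 5 h at 37 C/5% CO2, then dosed by pintool with compound in DMSO.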

[3] = qHTS RealTime-Glo MT Cell Viability Assay in HepG2 cells - 8 hour (AID 1224873); also: nearly all actives have a fitted effect of over 55% in size
Outline: as §1

[4] = qHTS RealTime-Glo MT Cell Viability Assay in HEK293 cells - 40 hour (AID 1224874); conditions: RealTime-Glo luminescence; max response: active compounds read low; also: nearly all actives have a fitted effect of over 50% in size; also: potency is read from the fitted curve at half-maximal effect
Outline: (§3)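 Measured as luminescence from the same continuously cultured HEK293 wells at successive time points (0, 8, 16, 24, 32, 40 h) after compound addition. Reagent present from seeding; dosing at 5 h; incubation 37 C.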

[5] = A CellTox Green Cytotoxicity Assay to monitor cytotoxicity in HEK293 cells - 24 hour (AID 1224875); also: nearly all actives have a fitted effect of over 45% in size; also: potency is read from the fitted curve at half-maximal effect
Outline: as §2

[6] = A CellTox Green Cytotoxicity Assay to monitor cytotoxicity in HepG2 cells - 16 hour (AID 1224876); also: nearly all actives have a fitted effect of over 45% in size; also: potency is read from the fitted curve at half-maximal effect
Outline: (§4)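 Fluorescent DNA-binding dye, 600 HepG2 cells/well, 5 h preincubation then compound in DMSO; same plates read at 0–40 h, 37 C.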

[7] = qHTS RealTime-Glo MT Cell Viability Assay in HepG2 cells - 32 hour (AID 1224877); also: nearly all actives have a fitted effect of over 55% in size
Outline: (§5)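 Real-time, nonlytic viability: 600 HepG2 cells/well mixed with NanoLuc enzyme plus prosubstrate; 5 h settle, compound (DMSO) added by pintool; luminescence monitored over 40 h at 37 C.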

[8] = A CellTox Green Cytotoxicity Assay to monitor cytotoxicity in HepG2 cells - 40 hour (AID 1224879); also: nearly all actives have a fitted effect of over 40% in size; also: potency is read from the fitted curve at half-maximal effect
Outline: as §4

[9] = qHTS RealTime-Glo MT Cell Viability Assay in HEK293 cells - 0 hour (AID 1224880); also: top concentration of the series differs between compounds; nearly all actives have a fitted effect of over 45% in size
Outline: as §3

[10] = A CellTox Green Cytotoxicity Assay to monitor cytotoxicity in HEK293 cells - 32 hour (AID 1224881); also: nearly all actives have a fitted effect of over 40% in size; also: potency is read from the fitted curve at half-maximal effect
Outline: as §2

[11] = A CellTox Green Cytotoxicity Assay to monitor cytotoxicity in HepG2 cells - 0 hour (AID 1224882); also: nearly all actives have a fitted effect of over 35% in size
Outline: as §4

[12] = A CellTox Green Cytotoxicity Assay to monitor cytotoxicity in HepG2 cells - 32 hour (AID 1224883); also: nearly all actives have a fitted effect of over 50% in size; also: potency is read from the fitted curve at half-maximal effect
Outline: as §4

[13] = A CellTox Green Cytotoxicity Assay to monitor cytotoxicity in HEK293 cells - 8 hour (AID 1224884); also: nearly all actives have a fitted effect of over 35% in size; also: potency is read from the fitted curve at half-maximal effect
Outline: as §2

[14] = qHTS RealTime-Glo MT Cell Viability Assay in HepG2 cells - 16 hour (AID 1224885); also: nearly all actives have a fitted effect of over 50% in size
Outline: as §5

[15] = A CellTox Green Cytotoxicity Assay to monitor cytotoxicity in HEK293 cells - 16 hour (AID 1224888); also: nearly all actives have a fitted effect of over 35% in size
Outline: as §2

[16] = qHTS RealTime-Glo MT Cell Viability Assay in HepG2 cells - 0 hour (AID 1224889); also: nearly all actives have a fitted effect of over 50% in size; also: potency is read from the fitted curve at half-maximal effect
Outline: as §5

[17] = A CellTox Green Cytotoxicity Assay to monitor cytotoxicity in HepG2 cells - 24 hour (AID 1224878); also: nearly all actives have a fitted effect of over 45% in size; also: potency is read from the fitted curve at half-maximal effect
Outline: as §4

[18] = qHTS RealTime-Glo MT Cell Viability Assay in HEK293 cells - 8 hour (AID 1224887)
Outline: as §3

[19] = qHTS RealTime-Glo MT Cell Viability Assay in HEK293 cells - 24 hour (AID 1224886)
Outline: (§6)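 Cells + reagent dispensed (600 cells/well, HEK293) → 5 h at 37 C/5% CO2 → 23 nL compound in DMSO pinned → 40 h at 37 C → luminescence read at 0, 8, 16, 24, 32, 40 h.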

[20] = qHTS RealTime-Glo MT Cell Viability Assay in HEK293 cells - 16 hour (AID 1224872)
Outline: as §6
% is scaled to controls: 0 for no effect and ±100 for the full control effect.

Cc1nc(N)nc(N)c1-c1ccc(Cl)c(Cl)c1
active: Potency [4] 1.07 µM
inactive: Potency [1] | Potency [2] | outcome [3] | Potency [5] | Potency [6] | Potency [7] | Potency [8] | outcome [9] | Potency [10] | Potency [11] | Potency [12] | Potency [13] | outcome [14] | Potency [15] | Potency [16]

CC1(C)O[C@@H]2C[C@H]3[C@@H]4CCC5=CC(=O)CC[C@]5(C)[C@@]4(F)[C@@H](O)C[C@]3(C)[C@]2(C(=O)CCl)O1
active: Potency [16] 5.35 µM
inactive: Potency [1] | Potency [2] | outcome [3] | Potency [5] | Potency [6] | Potency [7] | Potency [17] | Potency [8] | Potency [10] | Potency [11] | Potency [13] | outcome [14] | Potency [18] | Potency [15]

C[C@@H](N)C(=O)O
inactive: Potency [1] | Potency [2] | outcome [3] | max response [4] 1.04% | Potency [5] | Potency [7] | Potency [17] | outcome [9] | Potency [10] | Potency [11] | Potency [13] | outcome [14] | Potency [19] | Potency [18] | Potency [15] | Potency [16]

Cc1ccccc1C(=O)Nc1ccc(C(=O)N2CCCC(O)c3cc(Cl)ccc32)c(C)c1 (configuration not stated)
inactive: Potency [1] | Potency [2] | outcome [3] | Potency [5] | Potency [6] | Potency [7] | Potency [17] | outcome [9] | Potency [10] | Potency [11] | Potency [12] | Potency [13] | outcome [14] | Potency [16]

CCOc1ccc(NS(=O)(=O)c2ccc(N)cc2)nn1
inactive: Potency [1] | Potency [2] | outcome [3] | Potency [5] | Potency [6] | Potency [7] | Potency [17] | Potency [8] | outcome [9] | Potency [10] | Potency [11] | Potency [12] | Potency [13] | outcome [14] | Potency [15] | Potency [16]

Cc1ccc(C)c(N)c1
inactive: Potency [1] | Potency [20] | outcome [3] | max response [4] 4.84% | Potency [5] | Potency [6] | Potency [7] | Potency [17] | Potency [8] | outcome [9] | Potency [10] | Potency [11] | Potency [12] | Potency [13] | outcome [14] | Potency [19] | Potency [18] | Potency [15] | Potency [16]

CC[C@H]1CC[C@H](NCc2cc3c(cc2OC)[C@H]2C[C@H]2C(=O)N3C)[C@H](c2ccccc2)N1
inactive: Potency [1] | Potency [2] | outcome [3] | Potency [5] | Potency [6] | Potency [7] | outcome [9] | Potency [10] | Potency [11] | Potency [13] | outcome [14] | Potency [15] | Potency [16]

CC(C)(CO)[C@@H](O)C(=O)NCCC(=O)O
inactive: Potency [1] | Potency [2] | outcome [3] | max response [4] 4.63% | Potency [5] | Potency [6] | Potency [7] | Potency [8] | outcome [9] | Potency [10] | Potency [11] | Potency [12] | Potency [13] | outcome [14] | Potency [18] | Potency [15] | Potency [16]

CCCCNc1ccc(C(=O)OCCN(CC)CC)cc1
inactive: Potency [1] | Potency [2] | outcome [3] | max response [4] -22.9% | Potency [5] | Potency [6] | Potency [7] | Potency [17] | Potency [8] | outcome [9] | Potency [10] | Potency [11] | Potency [13] | outcome [14] | Potency [18] | Potency [15] | Potency [16]

C=CC1CO1 (configuration not stated)
inactive: Potency [1] | Potency [2] | outcome [3] | max response [4] 6.13% | Potency [5] | Potency [6] | Potency [7] | Potency [8] | outcome [9] | Potency [10] | Potency [11] | Potency [12] | Potency [13] | outcome [14] | Potency [18] | Potency [15] | Potency [16]

CCCCCCCCCCCCOCCOS(=O)(=O)O
active: Potency [2] 24.5 µM | Potency [5] 24.5 µM | Potency [6] 49 µM | Potency [17] 49 µM | Potency [8] 54.9 µM | Potency [10] 24.5 µM | Potency [12] 54.9 µM | Potency [13] 19.5 µM
inactive: Potency [1] | outcome [3] | Potency [7] | outcome [9] | Potency [11] | outcome [14] | Potency [19] | Potency [18] | Potency [16]

CC(=O)Oc1cc(C(C)C)c(OCCN(C)C)cc1C
inactive: Potency [1] | Potency [2] | outcome [3] | Potency [5] | Potency [6] | Potency [7] | Potency [17] | Potency [8] | outcome [9] | Potency [10] | Potency [11] | Potency [12] | Potency [13] | outcome [14] | Potency [15] | Potency [16]

CCCCNC(=S)NCCCC
inactive: Potency [1] | Potency [20] | outcome [3] | max response [4] -21.7% | Potency [5] | Potency [6] | Potency [7] | Potency [17] | Potency [8] | outcome [9] | Potency [10] | Potency [11] | Potency [12] | Potency [13] | outcome [14] | Potency [18] | Potency [15] | Potency [16]

CO[Si](C)(C)OC
inactive: Potency [1] | Potency [2] | outcome [3] | max response [4] -0.595% | Potency [5] | Potency [7] | Potency [17] | outcome [9] | Potency [10] | Potency [11] | Potency [12] | Potency [13] | outcome [14] | Potency [18] | Potency [15] | Potency [16]

OCc1c2ccccc2cc2ccccc12
inactive: Potency [1] | Potency [2] | outcome [3] | Potency [5] | Potency [6] | Potency [7] | Potency [17] | Potency [8] | outcome [9] | Potency [10] | Potency [11] | Potency [13] | outcome [14] | Potency [15] | Potency [16]

CC1(C)C(=O)N(Cl)C(=O)N1Br
inactive: Potency [1] | Potency [2] | outcome [3] | max response [4] 17% | Potency [5] | Potency [6] | Potency [7] | Potency [17] | Potency [8] | outcome [9] | Potency [10] | Potency [11] | Potency [13] | outcome [14] | Potency [19] | Potency [18] | Potency [16]

C=CC(C)(O)CC/C=C(\C)CCC=C(C)C (configuration not stated)
active: Potency [2] 49 µM | Potency [5] 54.9 µM | Potency [6] 17.4 µM | Potency [17] 21.9 µM | Potency [8] 21.9 µM | Potency [10] 49 µM | Potency [12] 21.9 µM
inactive: Potency [1] | outcome [3] | max response [4] -1.81% | Potency [7] | outcome [9] | Potency [11] | outcome [14] | Potency [19] | Potency [18] | Potency [16]

O=C1CCN(c2ccccc2)N1
inactive: Potency [1] | Potency [20] | outcome [3] | max response [4] 4.28% | Potency [5] | Potency [6] | Potency [7] | Potency [17] | Potency [8] | outcome [9] | Potency [10] | Potency [11] | Potency [13] | outcome [14] | Potency [19] | Potency [18] | Potency [15] | Potency [16]

CC(C)(C)c1cccc(O)c1
inactive: Potency [1] | Potency [20] | outcome [3] | max response [4] -6.86% | Potency [5] | Potency [7] | outcome [9] | Potency [10] | Potency [11] | Potency [13] | outcome [14] | Potency [19] | Potency [18] | Potency [16]

O=C1CCCCCCCCCCC(=O)OCCO1
active: Potency [8] 24.5 µM | Potency [12] 24.5 µM
inactive: Potency [1] | outcome [3] | max response [4] -13.7% | Potency [6] | Potency [7] | outcome [9] | Potency [10] | Potency [11] | Potency [13] | outcome [14] | Potency [19] | Potency [15] | Potency [16]

C=CCCCCCCCCO
inactive: Potency [1] | Potency [20] | outcome [3] | max response [4] -15.3% | Potency [7] | outcome [9] | Potency [11] | Potency [13] | outcome [14] | Potency [19] | Potency [18] | Potency [15] | Potency [16]

CC(Oc1c(Cl)cccc1Cl)C1=NCCN1 (configuration not stated)
inactive: Potency [1] | outcome [3] | Potency [5] | Potency [6] | Potency [7] | Potency [17] | outcome [9] | Potency [10] | Potency [11] | Potency [12] | Potency [13] | outcome [14] | Potency [19] | Potency [18] | Potency [15] | Potency [16]
